{
  "source": "PubChem BioAssay AID493215",
  "about": "(National Center for Advancing Translational Sciences (NCATS), 2011)",
  "note": "Results filed as inconclusive are left out. Active and inactive are the calls of the source. Calls follow the shape of the dose curve; as a rule, active = well fitted inhibition curve with a large enough effect; inconclusive = small, poorly fitted or top-dose-only effect; inactive = flat fitted curve, though single readings scatter.",
  "data": [
    {"target": "Cruzipain (Trypanosoma cruzi) (UniProt P25779)", "sequence (P25779 123-467 limits assumed)": "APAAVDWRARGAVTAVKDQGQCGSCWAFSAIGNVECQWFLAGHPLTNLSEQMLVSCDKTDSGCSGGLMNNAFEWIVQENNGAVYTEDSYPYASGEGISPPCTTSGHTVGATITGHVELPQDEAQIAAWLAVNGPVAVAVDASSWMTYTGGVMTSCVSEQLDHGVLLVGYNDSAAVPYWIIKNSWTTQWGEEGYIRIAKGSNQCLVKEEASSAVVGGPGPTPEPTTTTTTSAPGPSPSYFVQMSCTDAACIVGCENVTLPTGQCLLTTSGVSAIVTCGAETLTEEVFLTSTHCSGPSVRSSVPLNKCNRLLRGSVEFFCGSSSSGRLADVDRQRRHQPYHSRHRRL", "assay": "Inhibitors of Cruzain: Benzimidazole Series - Round 1", "conditions": "purified cruzain, Z-FR-AMC fluorogenic cleavage; series mostly up to 57.1 µM; activity change, negative = inhibition: at the top concentration", "method": "Cruzain is a cysteine protease from the tropical parasite Trypanosoma cruzi. This assay protocol is for an initial exploratory first round of benzimidazole-based inhibitors. Cruzain was assayed by the use of fluorogenic coumarin-based substrate Z-FR-AMC: proteolytic cleavage releases AMC, whose fluorescence is measured at 360 nm excitation and 450 nm emission. Purified cruzain was supplied by the labs of Prof. James McKerrow and Brian Shoichet, UC San Francisco. This assay had 0.01% Triton X-100 concentration.\nSee following references for additional details:\nAssay Provider: Shoichet, Brian; University of California, San Fancisco\nScreening Center PI: Austin, C.P.\nScreening Center: NIH Chemical Genomics Center [NCGC]\nBuffer: 100 mM Sodium Acetate, pH 5.5, 5 mM DTT, Triton X-100 concentration: 0.01%.\nBuffer in columns 3 and 4 as negative control (no enzyme).\nSubstrate solution: 2 uM final concentration of Z-FR-AMC (catalog number I-1160, Bachem) dispensed throughout the plate.\nEnzyme: 1.5 nM Cruzain final concentration in columns 1, 2, 5-48. Column 1 is neutral (100% activity). Column 2 contained titration of covalent inhibitor K11777, starting concentration 1 mM, then 1:2 dilution in duplicate).\nThree uL of enzyme or buffer were dispensed to 1536-well Greiner black solid bottom plates. Compounds and controls (23 nL) were transferred via Kalypsys PinTool. The plates were incubated for 15 min at room temperature, and then 1 uL of substrate solution was added to start the reaction. The plates were immediately transferred to and read 4 times every 30 seconds for 2 min on ViewLux High-throughput CCD imager (Perkin-Elmer) using 360 nm excitation and 450 nm emission fluorescence protocol. The fluorescence intensity difference between the third and the first time points (time lapse of 60 seconds) was used to compute reaction progress.", "values": [
      {"smiles": "O=C(NCc1nnc(-c2nc3ccccc3[nH]2)o1)C1CCCCC1", "activity change, negative = inhibition": "10.7% (inactive)"},
      {"smiles": "Cc1ccc(C)c(OCCn2c(CCNC(=O)COc3ccc(F)cc3)nc3ccccc32)c1", "Potency": "9.13 µM (active)"},
      {"smiles": "O=C(Cc1nnc(-c2nc3ccccc3[nH]2)o1)Nc1cc(C(F)(F)F)ccc1Cl", "activity change, negative = inhibition": "4.58% (inactive)"},
      {"smiles": "O=C(COc1ccc(F)cc1)NCCc1nc2ccccc2[nH]1", "Potency": "4.08 µM (active)"},
      {"smiles": "O=C(NNC(=O)c1nc2ccccc2[nH]1)OCc1ccccc1", "activity change, negative = inhibition": "-7.65% (inactive)"},
      {"smiles": "O=C(COc1ccccc1Br)NCCc1nc2ccccc2[nH]1", "Potency": "3.63 µM (active)"},
      {"smiles": "CC(C)(C)OC(=O)NCC(=O)NNC(=O)c1nc2ccccc2[nH]1", "activity change, negative = inhibition": "2.49% (inactive)"},
      {"smiles": "Cc1ccc(C)c(OCCn2c(CCNC(=O)C3CCCCC3)nc3ccccc32)c1", "Potency": "1.62 µM (active)"},
      {"smiles": "CC(C)(C)OC(=O)NCc1nnc(-c2nc3ccccc3[nH]2)o1", "activity change, negative = inhibition": "-4.26% (inactive)"},
      {"smiles": "CC(C)(C)OC(=O)Cc1nnc(-c2nc3ccccc3[nH]2)o1", "activity change, negative = inhibition": "-0.371% (inactive)"},
      {"smiles": "O=C(NCCc1nc2ccccc2n1CCO)C1CCCCC1", "Potency": "6.46 µM (active)"}
    ]}
  ]
}
